# Experimental data taken from ChEMBL document CHEMBL3988442, “University of Dundee, Small-Polar-MMV Screening Library” (2021).
# Out of some 69,000 compounds screened, about 1,000 (1.4%) showed an effect of 50% or more. The full list was thinned out, with strong results kept by preference.
# Tested on: Leishmania donovani
# Test: Leishmania intramacrophage assay
# Assay type: functional, organism-based
# Set-up: scale not given: in the data most compounds retested in dose-response had high values
compound,measurement,setting,value
CCc1cc(NCCCc2nc(C)no2)nc(-c2ccncc2)n1,Percent Effect,"30.3 µM, […]",-6.6%
COc1ccc2c(ccn2CC(=O)NC[C@@H]2CCCN3CCCC[C@H]23)c1,Percent Effect,"30.3 µM, […]",29.51%
COCC1c2c(cnn2C)CCN1C(=O)c1cccn1C.O=C(O)C(F)(F)F (configuration not stated),Percent Effect,"30.3 µM, […]",51.46%
Cc1nc(-c2cncnc2C2CCCNC2)no1.Cl.Cl (configuration not stated),Percent Effect,"30.3 µM, […]",9.405%
Cc1cc(N2CCC(O)CC2)nc(C)n1,Percent Effect,"30.3 µM, […]",1.581%
C/N=C1/c2cc3cc(OC)ccc3n2CCN1C,Percent Effect,"30.3 µM, […]",-16.2%
Cc1ccc(OCC2CCCN(c3cc(C(N)=O)ccn3)C2)cc1 (configuration not stated),Percent Effect,"30.3 µM, […]",60.08%
O=S(=O)(c1ccccc1)N1CCC2(CCCN2Cc2ccc(Cl)cc2)C1 (configuration not stated),Percent Effect,"30.3 µM, […]",36.08%
O=C(O)C(F)(F)F.O=C(c1ncccn1)N1CCC[C@]2(C[C@@H](Oc3ncccc3F)CO2)C1,Percent Effect,"30.3 µM, […]",-9.266%
Nc1nc(CCCNC(=O)c2ccc(C3CCCNC3)cc2)cs1 (configuration not stated),Percent Effect,"30.3 µM, […]",19.48%
Cc1c(-c2c(-c3ccccc3)ncn2[C@@H](C(=O)O)[C@H](C)O)cnn1C,Percent Effect,"30.3 µM, […]",50.58%
O=C(NCCc1ccccc1F)NCC(O)c1cccc(F)c1 (configuration not stated),Percent Effect,30 µM,19.34%
CN(Cc1ccccn1)C(=O)[C@H]1CO[C@H]2CCN(CC3CC3)C[C@H]2C1.O=C(O)C(F)(F)F.O=C(O)C(F)(F)F,Percent Effect,"30.3 µM, […]",67.47%
C[C@H]1C[C@H]2CN(C(=O)c3cccc4c3OCCO4)CC[C@H]2O1,Percent Effect,"30.3 µM, […]",-11.14%
O=C(c1ccc(-c2ccccc2)[nH]c1=O)N1CCN(C2CC2)CC1,Percent Effect,"30.3 µM, […]",25.14%
CCc1nnc2n1CCN(C(=O)c1ccc(-c3ccco3)[nH]c1=O)C2,Percent Effect,30 µM,4.718%
N[C@@H]1CCCN(C(=O)Cc2c[nH]c3ccccc23)[C@H]1c1ccccc1F,Percent Effect,"30.3 µM, […]",38.86%
COc1cccc(CN2C[C@@H]3COC[C@]3(CNC(=O)C3CC3)C2)c1.O=C(O)C(F)(F)F,Percent Effect,"30.3 µM, […]",43.72%
CCc1cc(N2CCC(NCCc3nc(C)c(C)s3)CC2)nc(C)n1,Percent Effect,"30.3 µM, […]",22.72%
O=C(CNC(=O)C1CCCC1)NCc1cnn(-c2ccc(F)cc2F)c1,Percent Effect,"30.3 µM, […]",-11%
CCCc1cc(NCCCC2CCOC2)n2nccc2n1 (configuration not stated),Percent Effect,"30.3 µM, […]",32.07%
Cc1cc(NCc2ccc(S(N)(=O)=O)cc2)nc(C)n1,Percent Effect,"30.3 µM, […]",22.51%
CC(Nc1ncnc2c1CCNC2)c1ccc(C(C)(C)C)cc1 (configuration not stated),Percent Effect,"30.3 µM, […]",88.55%
O=C(c1cccnc1O)N1CCCN(c2cccnn2)CC1,Percent Effect,"30.3 µM, […]",3.038%
O=C1CO[C@H]2CN(Cc3ccc(F)c(F)c3)C[C@H]2N1,Percent Effect,"30.3 µM, […]",13.71%
CCc1c(C)sc2c1c(N)nc(=O)n2CCCN(C)C,Percent Effect,"30.3 µM, […]",34.84%
Cc1cccc(CN2CCc3ncnc(N4CCCC4)c3CC2)n1.O=C(O)C(F)(F)F,Percent Effect,"30.3 µM, […]",43.68%
CO[C@H]1CN(C(=O)c2ccc(-c3ccccc3)[nH]2)CC[C@H]1N,Percent Effect,"30.3 µM, […]",45.29%
Cc1ccccc1-n1cc(CNc2ncnc3c2CCNCC3)cn1,Percent Effect,"30.3 µM, […]",29.71%
Cc1nc(C2CCCNC2)cc(N(C)CCc2cn[nH]c2)n1 (configuration not stated),Percent Effect,"30.3 µM, […]",29.46%
Cc1cc(C(=O)NCc2cccnc2N2CCCC(O)C2)c(C)o1 (configuration not stated),Percent Effect,"30.3 µM, […]",26.29%
CCc1nc(C)cc(N2CCCC(C(=O)c3ccc(OC)cc3C)C2)n1 (configuration not stated),Percent Effect,"30.3 µM, […]",50.79%
COc1ccc(C(=O)C2CCCN(c3nccc(N)n3)C2)c(C)c1 (configuration not stated),Percent Effect,"30.3 µM, […]",44.3%
COc1ccc(C(=O)C2CCCN(c3cc(N)ncn3)C2)c(C)c1 (configuration not stated),Percent Effect,"30.3 µM, […]",55.56%
COc1ccc(C(=O)C2CCCN(c3cc(OC)ncn3)C2)c(C)c1 (configuration not stated),Percent Effect,"30.3 µM, […]",27.19%
COc1ccc(C(=O)C2CCCN(c3cnccn3)C2)c(C)c1 (configuration not stated),Percent Effect,"30.3 µM, […]",7.713%
O=C1CC(c2cccnc2)c2c(c(C(=O)O)cn2-c2cccc(F)c2)N1 (configuration not stated),Percent Effect,"30.3 µM, […]",52.29%
COCC1c2c(cnn2C)CCN1C(=O)c1cscn1.O=C(O)C(F)(F)F (configuration not stated),Percent Effect,"30.3 µM, […]",23.63%
COc1cccc(C(O)CN2CCN(C(=O)CCC(C)C)CC2)c1 (configuration not stated),Percent Effect,"30.3 µM, […]",-26.89%
O=C(C1CCCO1)N1CCc2onc(-c3ccc(Cl)cc3)c2C1 (configuration not stated),Percent Effect,"30.3 µM, […]",-19.46%
Cc1nc(CN2CCc3ncnc(-c4ccncc4)c3CC2)cs1.O=C(O)C(F)(F)F.O=C(O)C(F)(F)F,Percent Effect,"30.3 µM, […]",3.502%
Cc1cc(N2CCC(N(C)C(=O)c3ccc(C#N)cc3)CC2)nc(C)n1,Percent Effect,"30.3 µM, […]",14.71%
O=C(Cc1nc(-c2ccncc2)n[nH]1)NCCCN1CCOCC1,Percent Effect,"30.3 µM, […]",58.11%
CCc1nc2n(n1)CCCC2NC(=O)Nc1cc(OC)ccc1C (configuration not stated),Percent Effect,"30.3 µM, […]",6.976%
CC1(C)COCCN1C(=O)CCc1nc(-c2ccncc2)no1,Percent Effect,"30.3 µM, […]",0.2365%
CC1CCN(CC(=O)NC2CCN(C(C)c3ccccc3)CC2)CC1.Cl (configuration not stated),Percent Effect,"30.3 µM, […]",0.5624%
CCn1ccc(-c2cc(NCCCOc3cccc(C)c3)nc(C)n2)n1,Percent Effect,"30.3 µM, […]",7.258%
COc1ccccc1OCCNCCn1cccn1,Percent Effect,30 µM,30.77%
CCn1ccc(-c2cc(NCCCOc3ccccc3C)nc(C)n2)n1,Percent Effect,"30.3 µM, […]",56.31%
Cc1ccc(C(=O)N2C[C@@H](N3CCN(C)CC3)[C@H]3OCCC[C@H]32)cn1,Percent Effect,"30.3 µM, […]",22.91%
CNC(=O)[C@@H]1C[C@H]2CN(Cc3nccs3)C[C@H]2N1C.O=C(O)C(F)(F)F.O=C(O)C(F)(F)F,Percent Effect,"30 µM, 30.03 µM",9.102%
CC1CN(C(=O)c2cc(=O)[nH]c3ccc(F)cc23)CCO1 (configuration not stated),Percent Effect,"30.3 µM, […]",-3.043%
CN(C)C[C@H]1C[C@@H](CO)CN(C(=O)c2cc(=O)[nH]c3cc(F)ccc23)C1,Percent Effect,"30.3 µM, […]",30.17%
CN(C)C[C@@H]1[C@H]2CN(C(=O)c3cc(=O)[nH]c4ccc(F)cc34)C[C@@H]12,Percent Effect,"30.3 µM, […]",55.47%
CCOC(=O)C1CCN(c2nccc(-n3nc(C)cc3C)n2)CC1,Percent Effect,"30.3 µM, […]",24.33%
Cc1cnc(N2CC(C(=O)N3CCOCC3)C3(CCOCC3)C2)nc1 (configuration not stated),Percent Effect,"30.3 µM, […]",0.6566%
Cn1ccc(C(=O)N2CCCC(Cc3cccc4ncccc34)C2)n1 (configuration not stated),Percent Effect,"30 µM, 30.03 µM",74.08%
COCCNc1cc(-c2cccc(C(=O)O)c2C)c2cc[nH]c2n1,Percent Effect,"30.3 µM, […]",27.05%
Cc1cc(C(=O)NCCN2CCCC(C)C2)nn1C(C)(C)C (configuration not stated),Percent Effect,"30.3 µM, […]",12.01%
CN(C)C(=O)c1cncnc1-c1ccc(CNC(=O)C2CCCO2)cc1 (configuration not stated),Percent Effect,"30.3 µM, […]",-46.25%
O=C1CC2(CCN(CC3CCOC3)CC2)CN1Cc1cc(F)cc(F)c1 (configuration not stated),Percent Effect,"30 µM, 30.03 µM",41.14%
O=C1CC2(CCN(CC3CC3)CC2)CN1Cc1cc(F)cc(F)c1,Percent Effect,"30.3 µM, […]",59.82%
O=C1CC2(CCN(CCO)CC2)CN1Cc1cc(F)cc(F)c1,Percent Effect,"30 µM, 30.03 µM",24.96%
Cc1cc(C(N)=O)c2c(Br)cccc2n1,Percent Effect,"30.3 µM, […]",-10.76%
c1ccc2c(N3CCOC(Cn4cccn4)C3)ncnc2c1 (configuration not stated),Percent Effect,"30.3 µM, […]",-0.8022%
Cc1cnn(CC2CN(c3ncnc4[nH]ccc34)CCO2)c1 (configuration not stated),Percent Effect,30 µM,4.128%
Cc1cnn(CC2CN(c3ncnc4ccccc34)CCO2)c1 (configuration not stated),Percent Effect,"30 µM, 30.03 µM",53.49%
c1cnn(CC2CN(c3ncnc4sccc34)CCO2)c1 (configuration not stated),Percent Effect,"30 µM, 30.03 µM",57.28%
c1cnn(CC2CN(c3ncnc4ccsc34)CCO2)c1 (configuration not stated),Percent Effect,"30 µM, 30.03 µM",45.92%
Cc1cnn(CC2CN(c3ncnc4ccsc34)CCO2)c1 (configuration not stated),Percent Effect,"30 µM, 30.03 µM",66.34%
CN(C)CC1CN(c2ncnc3ccsc23)CCO1 (configuration not stated),Percent Effect,"30.3 µM, […]",16.39%
c1nc(N2CCOC(Cn3cncn3)C2)c2sccc2n1 (configuration not stated),Percent Effect,"30.3 µM, […]",23.8%
c1cnn(CC2CN(c3ncnc4[nH]ccc34)CCO2)c1 (configuration not stated),Percent Effect,30 µM,1.835%
Cc1nc2cc(C(=O)N(CCC#N)CC3CCCO3)ccc2[nH]1 (configuration not stated),Percent Effect,"30.3 µM, […]",5.976%
Cc1nn(C)c(C)c1OCC(=O)NCC(O)Cc1ccccc1 (configuration not stated),Percent Effect,"30.3 µM, […]",-11.07%
CC(C)(C)CC(=O)NS(=O)(=O)c1ccc(F)cc1C(F)(F)F,Percent Effect,"30.3 µM, […]",3.58%
CNS(=O)(=O)c1ccc(C(=O)N2CCCC2c2ccccc2C)o1 (configuration not stated),Percent Effect,30 µM,17.32%
O=C(Cn1ccc2sccc2c1=O)NCCCc1ccccc1,Percent Effect,"30.3 µM, […]",1.811%
Cc1cccc(CN2CCCC3(CCN(CC(=O)N(C)C)C3=O)C2)n1.O=C(O)C(F)(F)F (configuration not stated),Percent Effect,"30.3 µM, […]",-21.17%
Cc1ccc(C(=O)Nc2ccc3c(c2)N(C)CCN(C)C3)c(=O)[nH]1,Percent Effect,"30.3 µM, […]",4.534%
NC1(CN2CCCCC2)CCCCC1,Percent Effect,"30.3 µM, […]",-14.65%
Cc1nc(CN2CCCn3c(nc(Cn4cncn4)cc3=O)C2)cs1.O=C(O)C(F)(F)F,Percent Effect,"30.3 µM, […]",16.7%
CCOC(=O)Cc1n[nH]c(-c2cncc(Br)c2)n1,Percent Effect,"30.3 µM, […]",100.5%
CNC(=O)Cc1n[nH]c(-c2cncc(Br)c2)n1,Percent Effect,"30.3 µM, […]",-1.104%
CCNC(=O)Cc1n[nH]c(-c2cncc(Br)c2)n1,Percent Effect,"30.3 µM, […]",-72.67%
Cc1oncc1C(=O)N1CCC(O)(CN2CCOCC2)C(C)(C)C1 (configuration not stated),Percent Effect,"30.3 µM, […]",22.16%
COc1cccc(CN(C)Cc2nc3c(cnn3C)c(=O)[nH]2)c1OC,Percent Effect,"30.3 µM, […]",-6.431%
COc1cc(NC2CCN(C3CCS(=O)(=O)CC3)CC2)ncn1,Percent Effect,"30.3 µM, […]",36.7%
Cc1nc2[nH]cnc(Nc3cc(C)n(C)n3)c-2n1,Percent Effect,"30.3 µM, […]",75.58%
Cc1nc2[nH]cnc(Nc3ccn(C)n3)c-2n1,Percent Effect,"30.3 µM, […]",-6.289%
Cc1nc2[nH]cnc(Nc3cnn(C)c3)c-2n1,Percent Effect,"30.3 µM, […]",10.52%
CCSCCC(=O)Nc1ncn(CC(=O)NCc2ccccc2)n1,Percent Effect,"30 µM, 30.03 µM",19.14%
O=C(c1c2c(N3CCOCC3)ncnc2n2ccccc12)N1CCCC1,Percent Effect,"30.3 µM, […]",16.59%
CN(C)CCN1CCOCC2(CCCN(C(=O)c3ccoc3)C2)C1.O=C(O)C(F)(F)F.O=C(O)C(F)(F)F (configuration not stated),Percent Effect,"30.3 µM, […]",9.003%
Cc1cc2cc(CNC3CCN(CC(=O)N(C)C)CC3)oc2cc1C,Percent Effect,"30.3 µM, […]",25.29%
Cc1cc2cc(CNC3CCN(CC4CCOC4)CC3)oc2cc1C (configuration not stated),Percent Effect,"30.3 µM, […]",70.06%
Cc1cc2cc(CNC3CCN(S(C)(=O)=O)CC3)oc2cc1C,Percent Effect,"30.3 µM, […]",23.07%
